Source: PubChem BioAssay (NCATS)
Results filed as inconclusive are left out. A call without a number means that no potency is given here. The source made the active and inactive calls. Calls follow the shape of the dose curve; as a rule, active = well fitted cell-killing curve with a large enough effect; inconclusive = small, poorly fitted or top-dose-only effect, or effect the other way; inactive = no such curve, though single readings can be large or run the other way.

Test: Quantitative High-Throughput drug screen in 47 multiple myeloma cell lines against the NCATS MIPE library collection: L363_DSMZ cell viability assay (AID 1918984); also: nearly all actives have a fitted effect of over 40% in size
Details: L363 myeloma viability, CellTiter-Glo ATP luminescence, 48 h; series mostly up to 45.8 µM
Summary of the method: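 MIPE 4.0 approved/investigational drugs; 500 cells/well; 48 h 37 °C humidified 5% CO2; CTG luminescence readout; DMSO = 100%, media = 0% viability.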
Potency is read from the fitted curve at half-maximal effect.

SMILES | Potency
COc1ccc(S(=O)(=O)Nc2cccnc2Nc2ccc(O)cc2)cc1 | inactive
CC(=O)N[C@H]1[C@@H]([C@H](O)[C@H](O)CO)OC(C(=O)O)=C[C@@H]1N=C(N)N | inactive
COc1cc(C)c(C=CC(C)=CC=CC(C)=CC(=O)O)c(C)c1C | inactive
CCCCCCCCc1ccc(CCC(N)(CO)CO)cc1 | 4.18 µM (active)
C[C@H](CCC(=O)O)[C@H]1CCC2C3C[C@H](O)[C@@H]4C[C@H](O)CC[C@]4(C)C3CC[C@@]21C (stereo partly drawn) | inactive
Oc1cc(-c2nc(-c3ccccc3)[nH]c2-c2ccncc2)ccc1Cl | 0.332 µM (active)
C[C@H](CCC(=O)O)[C@H]1CC[C@H]2[C@@H]3[C@H](O)C[C@@H]4C[C@H](O)CC[C@]4(C)[C@@H]3CC[C@]12C | inactive
NC[C@H]1O[C@H](O[C@H]2[C@@H](O)[C@@H](O[C@H]3O[C@H](CO)[C@@H](O)[C@H](N)[C@@H]3O)[C@H](N)C[C@@H]2N)[C@H](N)C[C@H]1O | inactive
COc1cc2c(Nc3ccc(Cl)c(Cl)c3F)ncnc2cc1OCC1C[C@@H]2CN(C)C[C@H]2C1 | 1.66 µM (active)
COC(=O)[C@H](CCCN=C(N)N)NS(=O)(=O)c1ccc(C)cc1 | inactive
C[N+](C)([O-])CCNc1ccc(NCC[N+](C)(C)[O-])c2c1C(=O)c1c(O)ccc(O)c1C2=O | inactive
CCOC(=O)[C@H](CCc1ccccc1)N[C@@H](C)C(=O)N1[C@@H](C(=O)O)C[C@H]2CCC[C@@H]21 | 7.43 µM (active)
Oc1ccc(-c2ccc(-c3cc(Nc4cccc(CNC5CC5)c4)n[nH]3)cc2)c(O)c1 | 0.148 µM (active)
